# Compounds with a hit are over-represented: about 6.9% of the library has one in this group of screens.
# Giardia kill – Giardia lamblia killing. activity change, % at 7.66 µM, hits read low. 340,000 compounds, 0.15% hits. Giardia lamblia trophozoite viability; in the data active = activity change below about -80%; inconclusive = between about -30% and that limit;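 note: parasites exposed to compound for two days anaerobically before the ATP read; % is set by controls: 0 for no effect and ±100 for the full control effect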
#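 Media and compound were dispensed first, then trophozoites at 100 cells/well; plates sat 48 hrs at 37 deg C without oxygen before ATP luminescence reagent was added and read after 15-30 min at room temperature.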
# Vif-A3G inh – inhibitors of Vif-APOBEC3G interaction | Q9HC16 | Potency, µM (highest dose often 46.1 µM), for inactives: at the top dose activity, negative = active, actives largely listed as inhibitors | HeLa A3G-eYFP + Vif (tagged APOBEC3G with the HIV-1 protein that degrades it), YFP fluorescence, overnight | 410,000 compounds, 0.076% hits | AID 602310; note: potency is the fitted concentration of half-maximal effect; % is set by controls: 0 for no effect and ±100 for the full control effect; nearly all actives have a fitted effect of over 60% in size
# Target sequence (Q9HC16 whole entry, looked up): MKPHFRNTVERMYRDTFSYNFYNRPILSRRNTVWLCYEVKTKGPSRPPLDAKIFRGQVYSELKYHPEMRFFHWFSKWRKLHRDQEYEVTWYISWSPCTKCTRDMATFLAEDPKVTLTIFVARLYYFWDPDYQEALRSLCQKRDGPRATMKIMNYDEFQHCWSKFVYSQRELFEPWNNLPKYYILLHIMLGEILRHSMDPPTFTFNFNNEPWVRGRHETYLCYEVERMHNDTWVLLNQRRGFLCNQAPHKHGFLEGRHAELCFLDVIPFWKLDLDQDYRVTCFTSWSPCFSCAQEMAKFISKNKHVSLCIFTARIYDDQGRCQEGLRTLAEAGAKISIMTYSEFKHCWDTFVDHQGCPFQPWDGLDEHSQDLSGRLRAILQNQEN
#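 Read-out is eYFP fluorescence (Ex 488/Em 500-530) from Vif-expressing HeLa A3G-eYFP cells; more signal means A3G escaped Vif-mediated degradation. Cells plated overnight, compound pinned in, incubated overnight at 37 deg C.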
# IL-1B inflam inh – blocks inflammasome-driven IL-1 beta release | THP-1 LPS/ATP IL-1B secretion, AlphaLISA, 16 h; stronger effect = lower value | activity change, % at 57.5 µM | 360,000 compounds, 4.7% hits | AID 743279; in the data active = activity change below about -50%; inconclusive = mostly about -30% to -49%; note: % is set by controls: 0 for no effect and ±100 for the full control effect
#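 Secreted IL-1B measured by AlphaLISA bead assay after 16 h compound exposure of THP-1 cells; compounds (final up to 57.5 uM) added 1 h before LPS (250 ng/mL) and ATP (1.25 mM) stimulation; lower signal means less secretion.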
# Vif-A3F inh – inhibitors of Vif-A3F interaction; HeLa A3F-eYFP + Vif (tagged APOBEC3F with the HIV-1 protein that degrades it), YFP fluorescence increase; 390,000 compounds, 0.2% hits; Potency, µM (series often up to 46.1 µM), for the others: at the highest dose activity, negative = active; note: potency is the fitted concentration of half-maximal effect; % of control where 0% means no effect; nearly all actives have a fitted effect of over 65% in size
#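 Fluorescence increase (Ex 488/Em 500-530) after overnight compound treatment at 37 deg C flags inhibition of Vif-driven A3F-eYFP loss in stable HeLa A3F-eYFP/Vif cells seeded overnight beforehand.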
# MCF10A rerep – induces DNA re-replication in MCF 10a normal breast cells; MCF 10A DNA re-replication, Hoechst nuclear intensity, 48 h; Potency, µM (series often up to 46.1 µM), without a hit: at the top dose activity, positive = re-replication, actives largely listed as activators; 350,000 compounds, 2.9% hits; AID 624296; note: potency is the fitted concentration of half-maximal effect; % of control where 0% means no effect; nearly all actives have a fitted effect of over 50% in size
# SW480 rerep – DNA re-replication induction in SW480 cells. SW480 DNA re-replication, Hoechst DNA content imaging, 48 h. Potency, µM (highest dose often 46.1 µM), without a hit: at the highest dose re-replication activation, actives largely listed as activators. AID 624297. 340,000 compounds, 1.8% hits; note: potency is the fitted concentration of half-maximal effect; % of control where 0% means no effect; nearly all actives have a fitted effect of over 55% in size
#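 Image-based read-out: total Hoechst fluorescence of nuclei (405 nm excitation, 500-530 nm emission), with hits raising the fraction of high-intensity nuclei. SW480 colon cells incubated 48 hr with compounds at 37 C.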
# An asterisk follows results filed as active; ? = inconclusive; . = no result shown. Unless noted, calls come from the whole dose curve; as a rule, active = well fitted curve in the direction sought with a large enough effect; inconclusive = small, poorly fitted or top-dose-only effect, or another doubt; inactive = no such curve, though single readings can be large; an effect the other way counts as inactive or inconclusive.
SMILES,Giardia kill,Vif-A3G inh,IL-1B inflam inh,Vif-A3F inh,MCF10A rerep,SW480 rerep
C[n+]1ccccc1/C=C1\Sc2ccccc2N1CCO,-7,-15%,19,-12%,16%,-1%
O=C(NC1CCCCC1)c1cc(Nc2cccc(C(F)(F)F)c2)nc2ccccc12,.,0%,.,-5%,.,.
CC(=NNC(=S)N1CCCCC1)c1ccccn1,.,-7%,-74*,-2%,.,.
CC(=O)Cc1nsc(NC(=O)c2ccc(-c3ccccc3Cl)o2)n1,-7,?,0,7%,12µM*,?
C=CCNC(=O)CSc1nc2sc3c(c2c(=O)n1CCCOC)CCC3,33,-9%,0,6%,6.5µM*,-3%
COc1cccc(C(=O)Nc2cccc(OCc3cc(=O)n4c5c(sc4n3)CCCC5)c2)c1,.,-1%,.,9%,.,.
CCNC(=O)N(CC)C[C@H]1N[C@@](C)(C(=O)OC)[C@H]2C(=O)N(Cc3ccccc3)C(=O)[C@@H]12,-15,7%,8,0%,-5%,0.23µM*
CCC(Oc1ccccc1)C(=O)Nc1cc(-c2ccccc2F)nn1-c1ccccc1 (configuration not stated),.,-5%,.,4%,.,.
COc1cc2nc(C3CCC3)n(NC(=O)C3CCCC(OC)C3)c(=O)c2cc1OC (configuration not stated),37,0%,-14,-5%,-17%,-2%
Cc1nn(C)cc1C(C(=O)NC1CCCCC1)N(C(=O)Cn1nnc2ccccc21)c1ccc(F)cc1 (configuration not stated),10,0%,2,2%,26µM*,?
CCOC(=O)CCc1c(C)c2cc3c(c(C)c2oc1=O)OCN(CCc1ccccc1OC)C3,.,1%,.,-10%,.,.
CCC[C@H](CN[C@@H](CNC)[C@H](C)CC)NCCc1cc(C(F)(F)F)cc(C(F)(F)F)c1,-16,-1%,-100*,0%,?,8%
O=C(OCC(=O)N1CCN(C(=O)c2ccco2)CC1)c1cc(-c2ccc(F)cc2)nc2ccccc12,-2,-1%,-51*,-8%,2%,-1%
CC(C)CN(C(=O)COC(=O)c1cnc(Cl)c(Cl)c1)c1c(N)n(Cc2ccccc2)c(=O)[nH]c1=O,-18,1%,-96*,-3%,?,10%
CC(C)N(C)c1ncnc2c1ncn2[C@H]1CN(Cc2cccnc2)C[C@@H](CO)O1,.,5%,2,.,.,.
COc1ccc(OC)c(NC(=O)CN2C(=O)CCc3cc(S(=O)(=O)N4CCCCC4)ccc32)c1,.,3%,.,4%,.,.
CCn1cc2nc(SCc3cccc(OC)c3)n(Cc3ccc(Cl)cc3)c(=O)c2n1,.,2%,.,8%,.,.
COc1ccc(/C=C/C(=O)C2(O)CCCCC2)cc1,-9,-16%,-92*,11%,?,?
O=C(/C=C/c1ccccc1)NCCC1=CCCCC1,34,-3%,0,-10%,?,-45%
Cc1cc(C(=O)NNC(=O)/C=C/c2ccccc2Cl)c(C)o1,12,0%,-3,2%,-34%,-13%
CNCCCCOc1ccc(C(C)(C)C)cc1Cl,-2,1%,-55*,3%,-1%,-30%
O=C1C[C@@H](c2ccccc2Cl)N1S(=O)(=O)c1ccccc1[N+](=O)[O-],-11,-1%,.,.,.,.
CCO/C=N/Nc1nc(C(F)(F)F)nc2c1cnn2Cc1ccccc1,-11,-8%,-6,5%,18µM*,?
O=S(=O)(c1cnc(Cl)c(Cl)c1)N1CCCc2ccccc21,3,-17%,-101*,2%,?,?
CN(C)c1ccc(C(=O)Oc2cc(O/N=[N+](\[O-])N(C)C)c([N+](=O)[O-])cc2[N+](=O)[O-])cc1,.,-2%,.,.,.,.
SMILES,Giardia kill,Vif-A3G inh,IL-1B inflam inh,Vif-A3F inh,MCF10A rerep,SW480 rerep
CN(C)c1ccc(/C=C2\CCc3cc(N)ccc32)cc1,.,1%,.,.,.,.
O=C(Nc1ccccc1F)c1ccc2c(c1)CCN2S(=O)(=O)c1ccccc1,-5,0%,-69*,2%,1%,2%
C=CCn1c(=NC(=O)c2ccc(S(=O)(=O)N3CCc4ccccc4C3)cc2)sc2cc(S(N)(=O)=O)ccc21,-9,-19%,105,-2%,9.2µM*,?
O=C(NC1CCCCC1)[C@@H]1CC=C[C@@H]2CCN(Cc3ccc(Cl)c(Cl)c3)C(=O)[C@@H]21,.,-2%,.,.,.,.
O=C1c2cccc3c([N+](=O)[O-])ccc(c23)C(=O)N1c1ccccn1,-2,12%,-114*,13µM*,4.1µM*,12µM*
Cc1nnc(SC(C)C(=O)Nc2ccc(Cl)cn2)n1Cc1ccccc1 (configuration not stated),27,2%,-60*,-6%,?,-16%
Cc1ccc(NC(=O)COc2ccccc2C(=O)Nc2ccccc2)cc1,.,3%,.,.,.,.
CCOC(=O)c1ccccc1NC(=O)CN(c1ccccc1OC)S(=O)(=O)c1ccc(C)cc1,.,-2%,.,1%,.,.
CN(C)CCCN(C(=O)c1ccc(Br)s1)c1nc2cc3c(cc2s1)OCCO3,16,-22%,-93*,?,?,?
COCC(C)n1c(C)cc(C(=O)COC(=O)c2c(C)nn(-c3ccccc3)c2C)c1C (configuration not stated),1,2%,-56*,2%,?,?
COCCNc1nc(NCCN2CCNC2=O)c2sccc2n1,.,-1%,-71*,.,.,.
Cc1nn(Cc2ccc(Cl)c(Cl)c2)c(C)c1NC(=O)c1cc(-c2ccc3c(c2)OCO3)on1,-14,?,-13,?,5.8µM*,16µM*
Cc1ccccc1N1C(=O)c2cccc3c(N(C)CCO)ccc(c23)C1=O,1,7%,?,13µM*,-4%,?
CC(C)(C)c1cc(CSC(=S)NC2CCS(=O)(=O)C2)c(Br)c(C(C)(C)C)c1 (configuration not stated),3,2%,-58*,7%,?,3%
CCOC(=O)Nc1oc2ccccc2c(=O)c1CN1CCOCC1,-15,-14%,-19,-18%,16µM*,-4%
